# Measured values published in PubChem BioAssay (NCATS).
# Unmarked numbers belong to inactive results. Records with an inconclusive call do not appear. A call without a number means that no potency is given here. Active and inactive are the calls of the source. Unless noted, calls follow the shape of the dose curve; as a rule, active = well fitted curve in the direction sought with a large enough effect; inconclusive = small, poorly fitted or top-dose-only effect, or another doubt; inactive = no such curve, though single readings can be large; an effect the other way counts as inactive or inconclusive.
# Columns and labels:
# [1] = Validation of Assay for Modulators of Lamin A Splicing (AID 1459; active = well fitted curve in the direction sought with a large enough effect in the signal ratio; the % refers to the signal ratio;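 also: cells exposed to compound for two days before reading; ratio rise marks activators and ratio drop marks inhibitors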)
# Procedure, shortened: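 S3 HeLa cells stably expressing a lamin A-EGFP splicing minigene and DsRed2 were seeded at 600 cells/well in Opti-MEM with 2% FBS, pin-dosed, and incubated 48 hrs at 37 °C, 5% CO2. Laser-scanning cytometry (488 nm) gave GFP/RFP total intensity ratio.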
# [2] = target: DNA repair nuclease/redox regulator APEX1 (Homo sapiens) (UniProt P27695); assay: qHTS Validation Assay for Inhibitors of the Human Apurinic/apyrimidinic Endonuclease 1 (APE1) (AID 1705;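 also: TAMRA fluorescence gain over two minutes as APE1 cuts a quenched THF abasic duplex; series mostly up to about 57 µM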)
# Chain of DNA repair nuclease/redox regulator APEX1 (Homo sapiens) (P27695 whole entry, looked up): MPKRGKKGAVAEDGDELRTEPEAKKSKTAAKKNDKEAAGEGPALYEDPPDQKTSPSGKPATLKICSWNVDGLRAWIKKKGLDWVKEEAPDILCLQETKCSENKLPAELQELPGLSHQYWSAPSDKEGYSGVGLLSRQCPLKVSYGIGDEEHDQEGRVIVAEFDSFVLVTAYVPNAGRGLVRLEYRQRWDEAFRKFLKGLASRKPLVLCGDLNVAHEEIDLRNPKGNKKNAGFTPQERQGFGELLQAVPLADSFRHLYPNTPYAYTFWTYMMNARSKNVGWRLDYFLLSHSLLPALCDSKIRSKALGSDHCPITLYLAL
# Procedure, shortened: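 Human APE1 was preincubated with compound for 15 min at room temperature, then 50 nM (final) THF-abasic double-stranded DNA substrate bearing 5'-TAMRA and 3'-BHQ-2 was added. Incision-driven fluorescence rise (ex 525/em 598 nm) was read kinetically.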
# [3] = target: ATP-dependent DNA helicase Q1 (Homo sapiens) (UniProt P46063); assay: qHTS Validation Assay for Inhibitors of RecQ-Like Dna Helicase 1 (RECQ1) (AID 2353)
# Chain of ATP-dependent DNA helicase Q1 (Homo sapiens) (P46063 whole entry, looked up): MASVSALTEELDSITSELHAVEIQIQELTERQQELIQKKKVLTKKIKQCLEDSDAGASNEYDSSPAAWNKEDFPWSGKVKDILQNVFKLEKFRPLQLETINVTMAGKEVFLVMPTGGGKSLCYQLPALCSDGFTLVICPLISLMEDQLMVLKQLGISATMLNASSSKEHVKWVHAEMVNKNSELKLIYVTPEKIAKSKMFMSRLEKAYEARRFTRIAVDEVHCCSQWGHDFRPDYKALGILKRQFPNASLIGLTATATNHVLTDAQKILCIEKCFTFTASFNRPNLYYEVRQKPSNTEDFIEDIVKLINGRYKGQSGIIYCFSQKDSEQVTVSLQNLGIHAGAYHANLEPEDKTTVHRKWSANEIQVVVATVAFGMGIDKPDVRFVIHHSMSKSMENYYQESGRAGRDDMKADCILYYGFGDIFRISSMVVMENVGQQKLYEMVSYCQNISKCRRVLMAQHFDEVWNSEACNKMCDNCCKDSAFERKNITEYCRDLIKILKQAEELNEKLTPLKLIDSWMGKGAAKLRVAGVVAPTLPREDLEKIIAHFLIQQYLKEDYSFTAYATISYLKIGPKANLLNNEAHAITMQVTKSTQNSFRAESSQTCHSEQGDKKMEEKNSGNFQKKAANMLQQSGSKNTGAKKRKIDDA
# Procedure, shortened: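 50 nM RECQ1T1 preincubated 15 min with compound in Tris pH 8.0 buffer with MgCl2, DTT, Tween-20 and 2.5 ug/ml poly(dI-dC); started with 200 nM TAMRA/BHQ-2 forked duplex and 2 mM ATP. Unwinding read as fluorescence (525/598 nm), two reads 2 h apart.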
# [4] = Quantitative high throughput screen for delayed death inhibitors of the malarial parasite plastid, 96 hour incubation (AID 488745); also: nearly all actives have a fitted effect of over 70% in size; also: potency is read from the fitted curve at half-maximal effect
# Procedure, shortened: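 Luciferase-expressing P. falciparum in erythrocytes (2% hematocrit, 0.1% parasitemia) incubated with compound for 96 h at 37 C, 5% CO2, in RPMI 1640 with 0.5% Albumax. Growth inhibition read as decreased luminescence.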
# [5] = Quantitative high throughput screen for delayed death inhibitors of the malarial parasite plastid, 48 hour incubation (AID 488752); also: potency is read from the fitted curve at half-maximal effect; nearly all actives have a fitted effect of over 65% in size
# Procedure, shortened: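 Erythrocytes infected with firefly luciferase-expressing P. falciparum (2% hematocrit, 0.1% parasitemia) cultured with compound for 48 h at 37 C, 5% CO2, in RPMI 1640/0.5% Albumax. Growth inhibition read as loss of luminescence.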
# [6] = target: Thyrotropin receptor (Homo sapiens) (UniProt P16473); assay: qHTS Assay for Antagonists of the Thyroid Stimulating Hormone Receptor (AID 488980); also: series mostly up to about 58 µM
# Chain of Thyrotropin receptor (Homo sapiens) (P16473 whole entry, looked up): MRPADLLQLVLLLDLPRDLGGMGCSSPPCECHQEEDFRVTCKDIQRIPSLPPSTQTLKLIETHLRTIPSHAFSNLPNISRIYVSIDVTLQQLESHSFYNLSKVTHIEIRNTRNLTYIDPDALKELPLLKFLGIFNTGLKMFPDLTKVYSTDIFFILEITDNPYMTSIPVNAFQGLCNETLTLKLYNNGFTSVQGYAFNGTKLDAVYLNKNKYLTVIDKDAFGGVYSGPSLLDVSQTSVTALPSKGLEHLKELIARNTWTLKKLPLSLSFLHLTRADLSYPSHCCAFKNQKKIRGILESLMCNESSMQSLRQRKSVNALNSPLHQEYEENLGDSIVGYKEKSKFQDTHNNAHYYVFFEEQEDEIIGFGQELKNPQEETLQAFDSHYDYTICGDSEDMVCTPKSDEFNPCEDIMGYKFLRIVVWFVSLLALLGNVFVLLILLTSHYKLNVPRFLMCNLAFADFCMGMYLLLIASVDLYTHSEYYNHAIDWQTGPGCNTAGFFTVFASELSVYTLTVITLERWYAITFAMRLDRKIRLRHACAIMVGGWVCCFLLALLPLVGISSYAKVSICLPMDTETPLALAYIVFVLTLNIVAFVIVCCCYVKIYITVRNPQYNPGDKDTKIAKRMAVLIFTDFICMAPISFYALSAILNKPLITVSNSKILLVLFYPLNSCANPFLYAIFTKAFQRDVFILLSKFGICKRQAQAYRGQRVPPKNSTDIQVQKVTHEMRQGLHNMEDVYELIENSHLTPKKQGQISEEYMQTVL
# Procedure, shortened: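 HEK293 cells transfected with human TSHR, suspended in HEPES-buffered HBSS with 70 uM RO 20-1724, were treated with compounds plus TSH at EC80 (4 nM final). cAMP was measured by competitive HTRF (cryptate anti-cAMP antibody, cAMP-d2 acceptor).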
# [7] = target: Thyrotropin-releasing hormone receptor (Homo sapiens) (UniProt P34981); assay: qHTS for Small Molecule Agonists and Allosteric Enhancers of Human TRH Receptor: Validation Screen for Agonists (AID 493127;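 active = calcium activation more than 3 SD above the typical response in the agonist read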); details: TRH receptor agonist cell assay; at 2 µM; active compounds read high
# Chain of Thyrotropin-releasing hormone receptor (Homo sapiens) (P34981 whole entry, looked up): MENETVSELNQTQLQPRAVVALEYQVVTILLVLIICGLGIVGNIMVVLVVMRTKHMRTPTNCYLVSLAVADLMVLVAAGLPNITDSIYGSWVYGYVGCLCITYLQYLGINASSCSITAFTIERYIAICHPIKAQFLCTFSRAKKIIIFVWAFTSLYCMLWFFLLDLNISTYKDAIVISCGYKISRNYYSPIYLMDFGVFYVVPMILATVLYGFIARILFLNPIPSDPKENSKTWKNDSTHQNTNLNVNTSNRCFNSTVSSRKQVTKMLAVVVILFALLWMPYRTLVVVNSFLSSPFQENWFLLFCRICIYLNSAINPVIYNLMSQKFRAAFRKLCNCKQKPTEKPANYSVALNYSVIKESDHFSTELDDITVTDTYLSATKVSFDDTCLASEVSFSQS
# Procedure, shortened: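 TRHR cells loaded with fluo-8 calcium dye; FDSS kinetic fluorescence (Ex 480/Em 530) read at 1 s/cycle after 23 nL compound addition. Agonist-mode calcium response recorded before the 10 nM TRH (EC20) addition.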
# [8] = target: Galactokinase (Homo sapiens) (UniProt P51570); assay: qHTS Validation Assay for Inhibitors of Human Galactokinase (GALK) (AID 493189)
# Chain of Galactokinase (Homo sapiens) (P51570 whole entry, looked up): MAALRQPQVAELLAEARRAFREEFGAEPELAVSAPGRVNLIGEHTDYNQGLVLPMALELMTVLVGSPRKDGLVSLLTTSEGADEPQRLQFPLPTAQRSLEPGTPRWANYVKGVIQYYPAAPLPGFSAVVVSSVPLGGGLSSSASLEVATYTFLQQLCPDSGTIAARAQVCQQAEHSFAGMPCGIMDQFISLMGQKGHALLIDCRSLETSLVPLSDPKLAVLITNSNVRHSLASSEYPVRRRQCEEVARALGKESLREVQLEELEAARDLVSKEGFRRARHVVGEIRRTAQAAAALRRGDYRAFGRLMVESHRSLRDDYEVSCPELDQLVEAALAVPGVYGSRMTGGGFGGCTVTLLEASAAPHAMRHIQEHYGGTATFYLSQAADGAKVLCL
# Procedure, shortened: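 GALK (5 nM) with 35 uM ATP and 100 uM galactose in HEPES pH8.0, MgCl2, NaCl, DTT, BSA; 1 h at room temperature. Residual ATP read by Kinase-Glo Plus luminescence after 10 min.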
# [9] = Validation screen for small molecules that induce DNA re-replication in SW480 colon adenocarcinoma cells (AID 504364)
# Procedure, shortened: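 SW480 cells (250/well) exposed 48 h at 37 C, 5% CO2, then Hoechst-stained 40 min. Nuclear DNA content imaged by fluorescence scanning (405 nm excitation, 500-530 nm emission); re-replication scored as increased nuclei with elevated intensity.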
# [10] = target: Voltage-gated inwardly rectifying potassium channel KCNH2 (Homo sapiens) (UniProt Q12809); assay: qHTS Assay for Small Molecule Inhibitors of the Human hERG Channel Activity (AID 588834);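 also: top concentration of the series differs between compounds; lower thallium flux fluorescence means stronger hERG block; nearly all actives have a fitted effect of over 50% in size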
# Chain of Voltage-gated inwardly rectifying potassium channel KCNH2 (Homo sapiens) (Q12809 whole entry, looked up): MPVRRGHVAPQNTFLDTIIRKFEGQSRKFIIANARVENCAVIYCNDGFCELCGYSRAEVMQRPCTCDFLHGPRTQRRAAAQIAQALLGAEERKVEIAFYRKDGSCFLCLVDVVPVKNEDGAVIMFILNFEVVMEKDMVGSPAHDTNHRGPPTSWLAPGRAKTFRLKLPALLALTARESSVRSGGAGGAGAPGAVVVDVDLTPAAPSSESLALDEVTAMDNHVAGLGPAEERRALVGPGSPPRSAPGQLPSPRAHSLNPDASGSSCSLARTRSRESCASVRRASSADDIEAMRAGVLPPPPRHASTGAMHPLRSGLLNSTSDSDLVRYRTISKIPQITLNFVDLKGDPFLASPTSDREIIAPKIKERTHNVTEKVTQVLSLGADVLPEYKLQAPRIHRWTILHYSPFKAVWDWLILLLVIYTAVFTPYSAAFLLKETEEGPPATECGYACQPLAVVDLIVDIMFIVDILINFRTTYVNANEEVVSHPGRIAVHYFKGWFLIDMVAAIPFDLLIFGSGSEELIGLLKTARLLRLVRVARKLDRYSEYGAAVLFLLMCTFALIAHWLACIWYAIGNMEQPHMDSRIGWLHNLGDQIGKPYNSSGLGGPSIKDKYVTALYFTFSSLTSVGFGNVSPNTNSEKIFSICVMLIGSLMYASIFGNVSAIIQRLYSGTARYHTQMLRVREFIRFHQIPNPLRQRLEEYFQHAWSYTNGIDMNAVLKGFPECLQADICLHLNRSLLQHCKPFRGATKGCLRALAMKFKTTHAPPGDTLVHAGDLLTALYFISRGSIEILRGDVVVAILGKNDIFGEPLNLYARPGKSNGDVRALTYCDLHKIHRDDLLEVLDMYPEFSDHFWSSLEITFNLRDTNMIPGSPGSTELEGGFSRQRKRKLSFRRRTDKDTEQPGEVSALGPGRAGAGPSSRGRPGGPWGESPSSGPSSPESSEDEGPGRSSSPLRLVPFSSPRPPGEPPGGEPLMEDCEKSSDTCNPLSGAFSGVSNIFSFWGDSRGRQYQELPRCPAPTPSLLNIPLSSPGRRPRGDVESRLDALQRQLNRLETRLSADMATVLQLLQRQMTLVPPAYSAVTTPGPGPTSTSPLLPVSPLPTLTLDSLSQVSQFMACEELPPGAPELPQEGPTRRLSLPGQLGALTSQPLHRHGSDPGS
# Procedure, shortened: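 U2OS cells transduced with hERG via BacMam (MOI ~100), plated 2000/well, loaded with FluxOR thallium dye, compound ~10 min, then stimulation buffer; fluorescence decrease read kinetically; AC50 from Hill fits.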
# [11] = target: Calcium and integrin-binding protein 1 (Homo sapiens) (UniProt Q99828); assay: Confirmatory qHTS for Identification of Calcium Integrin Binding Protein 1 (CIB1) Competitor (AID 1508617); also: nearly all actives have a fitted effect of over 65% in size; also: potency is read from the fitted curve at half-maximal effect
# Chain of Calcium and integrin-binding protein 1 (Homo sapiens) (Q99828 whole entry, looked up): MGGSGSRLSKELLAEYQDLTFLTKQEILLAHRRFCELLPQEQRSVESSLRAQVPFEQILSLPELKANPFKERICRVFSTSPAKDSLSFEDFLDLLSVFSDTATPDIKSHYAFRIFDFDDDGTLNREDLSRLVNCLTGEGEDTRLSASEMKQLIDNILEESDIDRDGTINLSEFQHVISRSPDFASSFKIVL
# Procedure, shortened: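 Fluorescence polarization competition: CIB1-GST (1 uM final) in 5 mM HEPES pH 7.4, 125 mM NaCl, 5 mM CaCl2, 0.01% Tween20 preincubated 15 min RT with compound (up to 114 uM), then FITC-alphaIIb peptide (100 nM) added, 15 min RT.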
# [12] = Counterscreen for APE1 Inhibitors: Fluorescent Dye Displacement Validation Assay (AID 1707)
# Procedure, shortened: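 Thiazole Orange displacement from dsDNA: 250 nM ThO with 50 nM TAMRA-labelled abasic-site (tetrahydrofuran) duplex in 50 mM Tris-HCl pH7.5, 50mM NaCl, 2 mM MgCl2, 0.01% Tween-20. Loss of endpoint fluorescence (ex 480 nm, em 540 nm) flags DNA binders.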
# [13] = target: M-phase phosphoprotein 8 (Homo sapiens) (UniProt Q99549); assay: qHTS Validation Assay for Inhibitors for MPP8 Chromodomain Interactions with Methylated Histone Tails (AID 488949);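 also: AlphaScreen signal from MPP8 chromodomain bound to biotinylated H3K9me3 peptide; top concentration of the series differs between compounds; nearly all actives have a fitted effect of over 55% in size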
# Chain of M-phase phosphoprotein 8 (Homo sapiens) (Q99549 whole entry, looked up): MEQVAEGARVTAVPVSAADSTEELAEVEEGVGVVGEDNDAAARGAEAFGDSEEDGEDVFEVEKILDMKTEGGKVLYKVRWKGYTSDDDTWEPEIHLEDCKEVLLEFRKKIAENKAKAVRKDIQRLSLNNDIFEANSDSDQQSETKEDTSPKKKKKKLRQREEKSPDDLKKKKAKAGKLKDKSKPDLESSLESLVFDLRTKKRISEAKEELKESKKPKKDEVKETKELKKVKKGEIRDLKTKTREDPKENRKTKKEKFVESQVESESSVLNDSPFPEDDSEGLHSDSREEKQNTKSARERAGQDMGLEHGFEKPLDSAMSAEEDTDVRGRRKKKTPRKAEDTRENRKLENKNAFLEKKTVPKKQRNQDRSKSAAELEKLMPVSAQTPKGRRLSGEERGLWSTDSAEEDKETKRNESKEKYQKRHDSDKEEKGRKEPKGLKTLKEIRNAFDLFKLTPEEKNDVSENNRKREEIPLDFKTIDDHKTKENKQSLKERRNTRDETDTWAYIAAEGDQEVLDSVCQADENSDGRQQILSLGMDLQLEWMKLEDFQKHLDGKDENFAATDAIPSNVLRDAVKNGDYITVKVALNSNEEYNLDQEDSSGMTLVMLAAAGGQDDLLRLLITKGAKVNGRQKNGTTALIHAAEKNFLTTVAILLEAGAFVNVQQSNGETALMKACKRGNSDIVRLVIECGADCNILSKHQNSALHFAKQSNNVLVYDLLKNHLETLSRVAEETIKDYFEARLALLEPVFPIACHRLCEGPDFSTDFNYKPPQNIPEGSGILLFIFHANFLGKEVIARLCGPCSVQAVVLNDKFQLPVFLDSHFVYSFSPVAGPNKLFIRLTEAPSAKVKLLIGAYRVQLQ
# Procedure, shortened: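 MPP8 (50 nM) was preincubated with biotinylated H3(1-18)K9me3 peptide (50 nM) in PBS pH 7.4, 0.01% Tween-20 for 30 min at room temperature, then with compounds for 30 min; binding was detected by AlphaScreen.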
# [14] = qHTS for differential inhibitors of proliferation of Plasmodium falciparum line Dd2 (AID 1882); details: Potency: Plasmodium falciparum Dd2 proliferation inhibition; also: series mostly up to about 29 µM; nearly all actives have a fitted effect of over 65% in size
# Procedure, shortened: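 Dd2-infected erythrocytes (0.3% parasitemia, 2.5% hematocrit final) incubated with compound 72 h at 37 C, 5% CO2; lysed with saponin/Triton buffer containing SYBR Green I, incubated overnight in the dark, then read by fluorescence (485/535 nm). Normalized to 0.29 uM artemisinin and DMSO.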
# [15] = target: Ferritin light chain (Equus caballus) (UniProt P02791); assay: qHTS Validation Assay for Identification of Novel General Anesthetics (AID 2323); also: series mostly up to about 77 µM
# Chain of Ferritin light chain (Equus caballus) (P02791 2-175 limits assumed): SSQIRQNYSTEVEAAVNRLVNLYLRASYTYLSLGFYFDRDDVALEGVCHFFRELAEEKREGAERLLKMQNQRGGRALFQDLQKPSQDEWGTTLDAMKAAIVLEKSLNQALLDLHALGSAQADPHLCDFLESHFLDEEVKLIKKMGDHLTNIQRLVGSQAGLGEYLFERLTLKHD
# Procedure, shortened: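 Competitive displacement of profluorescent 1-aminoanthracene (1-AMA, 50% saturated solution in PBS) from 10 uM horse-spleen apoferritin. Compounds incubated 10 min at room temperature; fluorescence read at 380 nm excitation/535 nm emission, normalized to free 1-AMA and complex, fitted with four-parameter Hill equation.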
# [16] = Validation screen for small molecules that induce DNA re-replication in MCF 10A normal breast cells (AID 463097); also: nearly all actives have a fitted effect of over 60% in size
# Procedure, shortened: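 Readout: Hoechst nuclear fluorescence intensity, 405 ex / 500-530 em, by scanning plate imager; re-replication scored as increase in nuclei with elevated DNA content. Cells exposed to compound 48 hr, 37 C, 5% CO2 beforehand.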
# [17] = target: Transient receptor potential cation channel subfamily V member 1 (Homo sapiens) (UniProt Q8NER1); assay: HTS Assay for Compounds that Act as Enhancers of the Vanilloid Receptor 1 (AID 488979)
# Procedure, shortened: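 TRPV1-expressing cells loaded with Fluo-8 calcium dye; compounds added and calcium influx read kinetically for 3 min (agonist phase), then capsaicin at EC20 added and read 2 min more for enhancement. Fluorescence ex 480/em 520 nm.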
structure (smiles),measurement,setting,value
C[C@]12C=CC(=O)C=C1CCC1C2=CC[C@]2(C)[C@@H](C(=O)CN3CCN(c4cc(N5CCCC5)nc(N5CCCC5)n4)CC3)CC[C@@H]12 (some centres not stated),outcome,[1],inactive
same,Potency,[2],inactive
same,Potency,[3],inactive
same,Potency,[4],13.1 µM (active)
same,Potency,[5],13.1 µM (active)
same,outcome,[6],inactive
same,activation,[7],1.5%
same,outcome,[8],inactive
same,outcome,[9],inactive
same,Potency,[10],inactive
COC(=O)c1ccc(O)c2ncc(-c3ccc(C(=O)NCCCN(C)C)cc3)cc12,Potency,[11],inactive
Oc1cccc2cc(C3CC3)cnc12,Potency,[11],inactive
CS(=O)(=O)c1ccc(C(=O)OCC(=O)N2CCC(Cc3ccccc3)CC2)cc1[N+](=O)[O-],Potency,[11],inactive
CCOc1ccc(CCNC(C)=O)cc1OCC,Potency,[11],inactive
CSc1cc2c(s1)c1cnn(Cc3cccc(N)c3)c(=O)c1n2C,Potency,[11],39.8 µM (active)
O=C1CCCC2=C1C(c1ncccc1C(F)(F)F)N=C(Nc1nc3ccccc3o1)N2 (configuration not stated),Potency,[11],inactive
O=C1CCCC2=C1C1(CCOCC1)N=C(Nc1nc3ccccc3o1)N2,Potency,[11],inactive
CCc1ccc(NC(=O)C(=O)NNC(=O)c2cccs2)cc1,Potency,[11],inactive
CN(C)c1cnc2c(O)cccc2c1,Potency,[11],inactive
O=C(Cc1ccc(Cl)c(Cl)c1)Nc1ccc([S+](=O)([O-])Nc2nnc(-c3ccccn3)s2)cc1,Potency,[11],35.5 µM (active)
O=C1CCCC2=C1C(c1ccncc1)N=C(Nc1nc3ccccc3o1)N2 (configuration not stated),Potency,[11],inactive
NC(=O)C1CCN(c2nc(-c3ccccc3N)cs2)CC1,Potency,[11],inactive
CN(CC(=O)Nc1ccc(N2CCOCC2)cc1)Cc1c(O)ccc2ccccc12,Potency,[11],inactive
O=C1CCCC2=C1C(c1ccn[nH]1)N=C(Nc1nc3ccccc3o1)N2 (configuration not stated),Potency,[11],inactive
Cc1cnc(-c2ccccc2C(C)C)nc1NCc1ccc(-c2ccc(F)nc2)cc1,Potency,[11],112 µM (active)
O=C(NC(c1ccco1)c1cc(Cl)c2cccnc2c1O)c1cccs1 (configuration not stated),Potency,[11],inactive
O=C(NCCCN1CCNCC1)c1cccc(-c2cc(O)c3ncccc3c2)c1,Potency,[11],inactive
CNCC[C@@H](Oc1ccc(C(F)(F)F)cc1)c1ccccc1,outcome,[1],inactive
same,Potency,[12],inactive
same,Potency,[3],inactive
same,Potency,[13],inactive
same,outcome,[6],inactive
same,activation,[7],18.7%
same,outcome,[8],inactive
same,outcome,[9],inactive
COc1ccc2c(=O)n3nc(Nc4cccc(N5CCN(C)CC5)c4)sc3nc2c1,Potency,[11],inactive
O=C1CCCC2=C1C1(CCCOC1)N=C(Nc1nc3ccccc3o1)N2 (configuration not stated),Potency,[11],inactive
CCOC(=O)c1[nH]c2c(c1C)C(=S)CC(c1ccco1)C2 (configuration not stated),Potency,[11],39.8 µM (active)
CCCC(=O)NCCc1c2n(c3ccc(OC)cc13)Cc1ccccc1-2,outcome,[1],inactive
same,Potency,[12],inactive
same,Potency,[14],inactive
same,outcome,[15],inactive
same,Potency,[3],inactive
same,outcome,[16],inactive
same,Potency,[4],inactive
same,Potency,[13],inactive
same,outcome,[17],inactive
same,outcome,[6],inactive
same,activation,[7],-7.06%
same,outcome,[8],inactive
same,outcome,[9],inactive
same,Potency,[10],inactive
